# Experimental data from the supplement of paper PMC9334596.
# Values joined by “and” are separate entries in the source; they are usually repeats but may differ in a detail not shown here. Identical values can stand only once. Over roughly 5,300 compounds, “PER2::LUC luminescence relative to vehicle control” has its median near 0.96; the highest 2% begin near 1.3. This excerpt belongs to a sample that is enriched for the highest values.
# Tested on: mPer2Luc MEF
# Assay: PER2::LUC luminescence relative to vehicle control (fold of vehicle); higher = higher PER2::LUC reporter signal
# Details: 10 µM
# Outline: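 Compounds from commercial libraries were added at 10 μM to 384-well plates seeded 48 h earlier with ~3000 mPer2Luc mouse embryonic fibroblasts per well. The cells were kept in DMEM with 10% FBS at 37 °C and 5% CO2. Luminescence was read with ONE-Glo 24 h and 30 h after treatment, then an alamarBlue viability assay was run. Values are PER2::LUC luminescence relative to vehicle control, as fold change.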
SMILES,PER2::LUC luminescence (time after treatment 24 h),PER2::LUC luminescence (time after treatment 30 h)
CN1CCN(C2CCC(n3cc(-c4ccc(Oc5ccccc5)cc4)c4c(N)ncnc43)CC2)CC1 (stereo not given),0.091,0.137
COc1ccccc1C(=O)Nc1cccc(NC(=O)c2cccc(C)c2)c1,0.917,0.985
Clc1ccc(C(Cn2ccnc2)OCc2ccc(Sc3ccccc3)cc2)c(Cl)c1 (stereo not given),0.905,1.06
COc1ccc2oc(-c3ccccc3)c(OC)c(=O)c2c1,1.54,1.73
COCCCOc1ccnc(C[S+]([O-])c2nc3ccccc3[nH]2)c1C (stereo not given),1.15 and 1.39 and 1.44,1.12 and 1.68 and 1.47
O=C(/C=C/c1ccc(O)c(O)c1)c1ccc(O)cc1O,1.04,1.13
O=C(Nc1ccc(C(F)(F)F)cn1)c1cccc2cccnc12,1.02,1.03
COCCOC(=O)C1=C(C)NC(C)=C(C(=O)OC(C)C)C1c1cccc([N+](=O)[O-])c1 (stereo not given),1.13,1.17
CC1(C)O[C@@H]2C[C@H]3[C@@H]4CCC5=CC(=O)C=C[C@]5(C)[C@@]4(F)[C@@H](O)C[C@]3(C)[C@]2(C(=O)CO)O1,0.583,1.35
N[C@@H](CCS(=O)O)C(=O)O,0.964,0.944
CC(C)CCC[C@@H](C)[C@H]1CC[C@H]2[C@@H]3C=CC4=CC(=O)CC[C@]4(C)[C@H]3CC[C@]12C,0.981,0.927
Cc1c(OCC(F)(F)F)ccnc1C[S+]([O-])c1nc2ccccc2[nH]1 (stereo not given),1.17,1.67
O=c1oc2cc(O)ccc2c2oc3cc(O)ccc3c12,1.06,1.13
O=C(NCCO)c1ccc2c(c1)nc(Nc1cccc(Cl)c1)c1ccncc12,1.03,0.995
O=C(Nc1ccc(C(O)(C(F)(F)F)C(F)(F)F)cc1)c1ccc(C(F)(F)F)cc1,0.687,0.47
CC1=C(/C=C/C(C)=C/C=C/C(C)=C/C=C/C=C(C)/C=C/C=C(C)/C=C/C2=C(C)CCCC2(C)C)C(C)(C)CCC1,1.07,0.941
CN(C)Cc1nc(-c2cn(C)c3ccccc23)no1,0.847,0.949
NC(=O)c1ncn([C@@H]2O[C@H](CO)[C@@H](O)[C@H]2O)c1N,1.32 and 0.733,1.18 and 0.988

SMILES,PER2::LUC luminescence (time after treatment 24 h),PER2::LUC luminescence (time after treatment 30 h)
CCC(=O)OCC(=O)[C@@]1(OC(=O)CC)[C@@H](C)C[C@H]2[C@@H]3CCC4=CC(=O)C=C[C@]4(C)[C@@]3(F)[C@@H](O)C[C@@]21C,0.454 and 0.475,1.01 and 0.98
CC[C@@H](C)[C@@H](O)[C@H](C)C(=O)[C@H](C)/C=C(\C)C[C@H](C)[C@@H]1OC(=O)[C@H]1CC,1.06,0.925
OC[C@H]1O[C@@H](n2cnc3c(N[C@H]4CCC[C@@H]4O)ncnc32)[C@@H](O)C1O (stereo not given in full),1.25,0.88
CCCCC(=O)O[C@]1(C(=O)CO)[C@@H](C)C[C@H]2[C@@H]3CCC4=CC(=O)C=C[C@]4(C)[C@@]3(F)[C@@H](O)C[C@@]21C,0.684 and 0.795,1.37 and 1.15
COc1ccc(C(=O)c2ccccc2C(=O)O)c(O)c1,1.19,0.841
O=C(O)c1cc(N(Cc2ccccc2O)Cc2cc(O)ccc2O)ccc1O,1.05,1.03
CC1(C)CCC[C@](C)([C@H]2CC[C@]3(C)[C@@H]2[C@H](O)C[C@@H]2[C@@]4(C)CC[C@H](O)C(C)(C)[C@@H]4CC[C@]23C)O1,1.02,1.02
Cc1cc2c(cc1Cl)N(C(=O)Nc1ccc(Oc3cccnc3C)nc1)CC2,0.924,1.03
COc1cc2ncnc(Nc3cccc(I)c3)c2cc1OC,0.808,0.774
CCCCC[C@H](O)/C=C/[C@@H]1[C@@H](C/C=C\CCCC(=O)O)[C@H](O)C[C@H]1O,1.1,1.1
O=C(Nc1cccc(NC(=O)c2cccc(O)c2O)c1)c1cccc(O)c1O,0.916,1.34
COc1ccccc1N1CCN(CCN2C(=O)N=C3C(=Nc4ccccc43)C2=O)CC1,0.831,0.823
OCC12COC(c3ccc(F)cc3)N1C(c1ccc(F)cc1)OC2 (stereo not given),1.07,1.03
OCc1ccc(-c2ccc(-c3ccc(CO)s3)o2)s1,1.48,1.62
Cc1nc(C#Cc2cccnc2)cs1,1.15,1.26
CC(C)(C)c1ccc(S(=O)(=O)Nc2ccc(-n3ccnc3)cc2)cc1,1.15,1.26
O=C(Nc1ccc(Cl)cc1CN1C(=O)c2ccccc2C1=O)c1ccccc1O,1.03,1.02
